Where “and” joins values, the source holds several entries; their conditions need not be identical. Equal entries are not always repeated. Inconclusive results are not listed. Calls of active or inactive are those of the source. Calls follow the shape of the dose curve; as a rule, active = well fitted inhibition curve with a large enough effect; inconclusive = small, poorly fitted or top-dose-only effect; inactive = flat fitted curve, though single readings scatter.
% is scaled to controls: 0 for no effect and ±100 for the full control effect; potency is read from the fitted curve at half-maximal effect.

A short description of this assay: Primary qHTS for inhibitors of nuclear receptor binding SET domain protein 2 (NSD2) in an isogenic RCH-ACV NSD2 p.E1099K mutant (9B) (AID 1645876). Also: nearly all actives have a fitted effect of over 70% in size. The following applies: RCH-ACV (leukaemia line) NSD2 E1099K (9B) viability, CellTiter-Glo, 72 h; series mostly up to 44.9 µM; activity change, negative = viability loss: at the top concentration. (In general: qHTS replaces the single test concentration by a dilution series.)
Take `CN[C@@H]1CN(c2ccc3c(=O)c(C(=O)O)cn(-c4nccs4)c3n2)C[C@@H]1OC`: the Potency is 0.102 µM (active).

Consider `CC(C)Oc1cc(Nc2nc(N[C@@H](C)c3ccc(F)cn3)ncc2Cl)[nH]n1`, for which the Potency is 7.42 µM (active) and 8.2 µM (active).

Turning to `CC(C)C[C@H](NC(=O)c1cc2ccccc2s1)C(=O)N1CCN(C(=O)[C@H](CO)NS(=O)(=O)c2ccc(Cl)cc2Cl)CC1`, the Potency was 23.5 µM (active).

For `CN(C)CCCNC(=O)c1ccc(-c2cc(O)c3ncccc3c2)cc1`, the Potency was 9.2 µM (active) and 10.5 µM (active).

For `CN1C(=O)C(Cc2c[nH]c3ccccc23)NC1=S` (stereo unspecified), the Potency entry is “inactive”.

For `C[C@@]1(C(=O)Nc2ccc(F)nc2)CCCN1c1nc(Nc2cc(C3CC3)[nH]n2)c2cccn2n1`, the Potency is 2.95 µM (active).

On to `CO[C@@H]1C(N(C)C(=O)c2ccccc2)C[C@H]2O[C@]1(C)n1c3ccccc3c3c4c(c5c6ccccc6n2c5c31)C(=O)NC4=O` (stereo partly specified), for which the Potency was 1.66 µM (active).

Consider `N#Cc1ccc(Oc2ccc3c(c2)COB3O)cc1`, for which the Potency is 5.9 µM (active).

In the case of `OC1CCC(Nc2ncc3nc(Nc4c(F)cc(F)cc4F)n([C@@H]4CCOC4)c3n2)CC1` (stereo partly specified), the “activity change, negative = viability loss” value was -23.2% (inactive).

Take `CCN(CC)CCCCNc1nc2cc(Cl)c(Cl)cc2nc1-c1ccc(-c2cccs2)s1`: the Potency is 7.42 µM (active).

`CN[C@@H](C)[C@H]1[C@H](O)C[C@@]2(C)[C@@H]3CC[C@H]4C(C)(C)[C@@H](NC)CC[C@@]45C[C@@]35CC[C@]12C`: the activity change, negative = viability loss is 5.77% [at 9.23 µM] (inactive).

As to `CC(C)(CO)[C@@H](O)C(=O)NCCC(=O)O`, the outcome was inactive.

Take `Cc1cc(NC(=O)Nc2ccc(N(C)C)cc2)c2cc(F)cc(F)c2n1`: the “activity change, negative = viability loss” value was -21.1% [at 17.3 µM] (inactive).

On to `COC(=O)Nc1ccc(-c2nc(N3CCOCC3)c3cnn(C4CCN(C(=O)OC)CC4)c3n2)cc1`, for which the Potency is 1.05 µM (active).

As to `CC(C)[C@H](O)C(=O)N[C@@H](C)C(=O)N[C@@H]1C(=O)N(C)CCc2ccccc21`, the result was inactive.

With `CN(C)CCN(C)C(=O)c1ccc(NC(=O)Nc2ccc(-c3nc(N4CCOCC4)c4ccn(CC(F)(F)F)c4n3)cc2)cc1`, the Potency is 0.0209 µM (active).

Turning to `CCOc1ccccc1N=Nc1c(C)[nH]n(-c2nc(-c3ccccc3)cs2)c1=O`, the “activity change, negative = viability loss” value was 8.03% (inactive).

In the case of `C#CCN(C)CC1=Cc2ccccc2Oc2ccccc21`, the result was inactive.

For the compound `CN(C)CC[C@H](CSc1ccccc1)Nc1ccc(S(=O)(=O)NC(=O)c2ccc(N3CCN(Cc4ccccc4-c4ccc(Cl)cc4)CC3)cc2)cc1[N+](=O)[O-]`, the Potency was 4.17 µM (active).

Consider `Cc1ccc(C(=O)N(CCCN)[C@@H](c2oc3cc(Cl)ccc3c(=O)c2Cc2ccccc2)C(C)C)cc1`, for which the Potency was 0.0332 µM (active).

As for `O=C1CCCC(=O)C1C(=O)c1ccc(C(F)(F)F)cc1[N+](=O)[O-]`, the outcome was inactive.

Regarding `NCc1c[nH]c(=S)n1[C@H]1CCc2c(F)cc(F)cc2C1`, the “activity change, negative = viability loss” value was -10.5% (inactive).

As to `NC1(C(=O)N[C@@H](CCO)c2ccc(Cl)cc2)CCN(c2ncnc3[nH]ccc23)CC1`, the Potency is 0.817 µM (active).

For `CC(C)C[C@@H](N)[C@H](O)C(=O)N[C@H](C(=O)N[C@H](C(=O)N[C@@H](CC(=O)O)C(=O)O)C(C)C)C(C)C`, the “activity change, negative = viability loss” value was 5.48% (inactive).

Turning to `O=C(O)Cc1cccc(OCCCN(Cc2cccc(C(F)(F)F)c2Cl)CC(c2ccccc2)c2ccccc2)c1`, the “activity change, negative = viability loss” value is -21.4% (inactive).

For `NCC1CCC(C(=O)O)CC1` (stereo unspecified), the “outcome” value is “inactive [at 17.3 µM]”.

For `CN(C)N=Nc1nc[nH]c1C(N)=O`, the Potency was 2.95 µM (active).

For the compound `CCOC(=O)c1c(CSc2ccccc2)n(C)c2cc(Br)c(O)c(CN(C)C)c12`, the Potency is 18.6 µM (active).

With `Nc1nc(Cl)nc2c1ncn2[C@@H]1O[C@H](CO)[C@@H](O)[C@H]1F`, the Potency was 0.0231 µM (active).

`N#Cc1c(N(CC(=O)O)CC(=O)O)sc(C(=O)O)c1CC(=O)O`: the “activity change, negative = viability loss” value is 6.68% (inactive).

For `COc1ccc2c(c1)c(C1=C(c3c[nH]c4ccccc34)C(=O)NC1=O)cn2CCCN(C)C`, the Potency was 7.42 µM (active).

Turning to `COc1ccc(CCN(C)CCCOc2ccc(S(=O)(=O)c3[nH]c4ccccc4c3C(C)C)cc2)cc1OC`, the Potency is 13.2 µM (active).

On to `CCOC(=O)[C@@H](N)CCC(=O)N[C@@H](CSCc1ccccc1)C(=O)N[C@@H](C(=O)OCC)c1ccccc1`, for which the Potency was 20.9 µM (active).

For `O=[N+]([O-])c1ccc(Nc2ccccc2-c2ccccc2)c2nonc12`, the Potency is 20.9 µM (active).

Turning to `CCC[C@H](N[C@@H](C)C(=O)N1[C@@H]2CCCC[C@H]2C[C@H]1C(=O)O)C(=O)OCC`, the compound was called inactive.

With `Cc1ccc(S(=O)(=O)Nc2nc3ccccc3nc2Nc2ccc3nsnc3c2)cc1`, the “activity change, negative = viability loss” value was -0.735% [at 17.3 µM] (inactive).
